Data taken from the supplement of paper PMC13380429.

Test system: Vero E6 infected with SARS-CoV-2
Assay: inhibition of SARS-CoV-2 cytopathic effect; higher = more antiviral protection, active = above 15
Details: 48 h

Measured: inhibition of SARS-CoV-2 cytopathic effect

CSCC[C@H](NC(=O)[C@H](Cc1ccccc1)NC(=O)CNC(=O)CNC(=O)[C@@H](N)Cc1ccc(O)cc1)C(=O)O [metenkephalin]
inactive: 1 nM 0.74% | 8.33 nM -1.23% | 100 nM 1.24% | 833.33 nM -4.78% | 10000 nM -5.57%

CCc1cnn2c(NCc3ccc[n+]([O-])c3)cc(N3CCCC[C@H]3CCO)nc12 [dinaciclib]
inactive: 1 nM 1.49% | 8.33 nM -1.48% | 100 nM -3.71% | 833.33 nM -9.46% | 10000 nM -8.75%

CCCN1CCC[C@@H]2Cc3nc(N)ncc3C[C@H]21 [quinelorane]
inactive: 1 nM 0.91% | 8.33 nM -0.4% | 100 nM 0.8% | 833.33 nM -1.2% | 10000 nM -1.06%

CC(=O)O[C@]1(C(C)=O)CC[C@H]2[C@@H]3CCC4=CC(=O)CC[C@]4(C)[C@H]3CC[C@@]21C [hydroxyprogesterone-acetate]
inactive: 1 nM -3.23% | 8.33 nM 0.18% | 100 nM -2.75% | 833.33 nM 0.45% | 10000 nM 10.9%

Nc1ccn([C@H]2CO[C@@H](CO)S2)c(=O)n1 [apricitabine]
inactive: 1 nM 0.27% | 8.33 nM 2.59% | 100 nM 0.92% | 833.33 nM 2.02% | 10000 nM -3.28%

C/C(=N\NC(=O)C(NC(=O)c1ccccc1)c1n[nH]c(=O)c2ccccc12)c1cccc(Br)c1 (stereo not given)
inactive: 1 nM -0.71% | 8.33 nM 2.21% | 100 nM 0.8% | 833.33 nM 3.15% | 10000 nM 4.46%

CSc1ccc(C(=O)N[C@@H]2CCCC[C@@H]2NC(=O)CNC(=O)c2cc(C(F)(F)F)ccc2NC(=O)NC(C)C)cc1
inactive: 1 nM 4.3% | 8.33 nM -0.79% | 100 nM 0.52% | 833.33 nM 0.24% | 10000 nM 0.79%

CN(Cc1cc(Br)cc(Br)c1N)C1CCCCC1 [bromhexine]
inactive: 1 nM 0.85% | 8.33 nM 0.02% | 100 nM 2.7% | 833.33 nM 3.11% | 10000 nM 11.6%

CO[C@H]1C[C@H](O[C@H]2CC[C@@]3(C)[C@H](CC[C@@H]4[C@@H]3CC[C@]3(C)[C@@H](C5=CC(=O)OC5)[C@@H](OC(C)=O)C[C@]43O)C2)O[C@@H](C)[C@@H]1O [oleandrin]
inactive: 1 nM -3.22% | 8.33 nM -5.79% | 100 nM -12.1% | 833.33 nM -12.2% | 10000 nM -9.58%

CC(C)C[C@@H]1NC(=O)[C@@H](C(C)C)NC(=O)[C@@H]2CCCN2C(=O)[C@@H](CC(=O)O)NC(=O)[C@@H](Cc2c[nH]c3ccccc23)NC1=O
inactive: 1 nM -2.63% | 8.33 nM 1.4% | 100 nM -0.29% | 833.33 nM -0.26% | 10000 nM -0.15%

C[C@@H]1CN([C@H]2CC[C@](C#N)(c3ccc(F)cc3)CC2)CC[C@]1(C(=O)O)c1ccccc1 [levocabastine]
inactive: 1 nM 1.53% | 8.33 nM 0.57% | 100 nM -0.86% | 833.33 nM 1.81% | 10000 nM -0.71%

O=C(CCCN1CCC2(CC1)C(=O)NCN2c1ccccc1)c1ccc(F)cc1 [spiperone]
inactive: 1 nM 1.92% | 8.33 nM 1.62% | 100 nM 0.95% | 833.33 nM 9.61%
active: 10000 nM 81.1%

NS(=O)(=O)c1cc2c(cc1Cl)NCNS2(=O)=O [hydrochlorothiazide]
inactive: 1 nM 3.33% | 8.33 nM 0.33% | 100 nM 0.49% | 833.33 nM 0.84% | 10000 nM -1.16%

O=C(CSc1nc2c(c(=O)n1-c1ccccc1)SCC2)Nc1ccc(-c2ccccc2)cn1
inactive: 1 nM 2.66% | 8.33 nM -2.46% | 100 nM 3.88% | 833.33 nM 1.2% | 10000 nM -2.73%

CC(=O)C1=C(O)[C@@H]2[C@H]3c4c[nH]c5cccc(c45)C[C@H]3C(C)(C)N2C1=O [cyclopiazonic-acid]
inactive: 1 nM 0.48% | 8.33 nM 0.86% | 100 nM 2% | 833.33 nM -0.85% | 10000 nM 14.2%

COc1cccc(OC)c1C(=O)N[C@@H]1C(=O)N2[C@@H]1SC(C)(C)[C@@H]2C(=O)O [methicillin]
inactive: 1 nM -3.39% | 8.33 nM 1.78% | 100 nM -1.39% | 833.33 nM -0.54% | 10000 nM 1.21%

NNC(=O)c1ccncc1 [isoniazid]
inactive: 1 nM -3.24% | 8.33 nM 0.31% | 100 nM 0.58% | 833.33 nM 3.21% | 10000 nM -1.15%

C=C1CC[C@@]2(O)[C@H]3Cc4ccc(O)c5c4[C@@]2(CCN3CC2CC2)[C@H]1O5 [nalmefene]
inactive: 1 nM 1.67% | 8.33 nM 1.64% | 100 nM 2.15% | 833.33 nM -1.46% | 10000 nM -3.45%

Cc1c(F)cccc1NC(=O)Nc1ccc(Cl)c(S(=O)(=O)[C@H]2CCCNC2)c1O [danirixin]
inactive: 1 nM -0.94% | 8.33 nM -0.94% | 100 nM -0.32% | 833.33 nM -0.62% | 10000 nM 2.67%

O=C(O)c1ccc(NC(=O)[C@H](Cc2ccc(O)cc2)NC(=O)c2ccccc2)cc1 [bentiromide]
inactive: 1 nM -1.4% | 8.33 nM 0.94% | 100 nM -1.51% | 833.33 nM -0.68% | 10000 nM 0.39%

COc1cc(CCc2cc(NC(=O)c3ccc(N4CC(C)NC(C)C4)cc3)n[nH]2)cc(OC)c1 (stereo not given)
inactive: 1 nM -1.78% | 8.33 nM 1.81% | 100 nM 1.04% | 833.33 nM -1.56% | 10000 nM -1.21%

CC(C)NC(=O)COc1cccc(-c2nc(Nc3ccc4[nH]ncc4c3)c3ccccc3n2)c1
inactive: 1 nM -1.49% | 8.33 nM -1.42% | 100 nM 0.74% | 833.33 nM 1.37% | 10000 nM 1.49%

O=C(O)Cc1ccc2c(c1)C(=O)c1ccccc1CO2 [isoxepac]
inactive: 1 nM -4.41% | 8.33 nM -3.03% | 100 nM -6.78% | 833.33 nM -4.01% | 10000 nM 0.02%

CCCCCCCCCCCC[N+](C)(C)CCOc1ccccc1 [domiphen]
inactive: 1 nM -2.49% | 8.33 nM -1.64% | 100 nM 0.17% | 833.33 nM 0.26% | 10000 nM -8.43%

COc1cc(C(=O)NC2CCCNC2)cc(OC)c1OC (stereo not given) [troxipide]
inactive: 1 nM 0.11% | 8.33 nM -0.47% | 100 nM 1.46% | 833.33 nM -0.19% | 10000 nM 2.03%

COc1cc2c(NC3CCN(C)CC3)nc(N3CCCN(C)CC3)nc2cc1OCCOCCN(C)C
inactive: 1 nM -0.25% | 8.33 nM 0.8% | 100 nM -0.4% | 833.33 nM 2.99% | 10000 nM -3.09%

COC1CCN(C(=O)c2cc(Cc3n[nH]c(=O)c4ccccc34)ccc2F)CC1
inactive: 1 nM -0.72% | 8.33 nM 7.33% | 100 nM 4.58% | 833.33 nM 3.41% | 10000 nM 4.58%

Cc1ccc2cc(-c3c(C)ccc(C(=O)c4c(-c5ccccc5)n(C)n(-c5ccccc5)c4=O)c3N)ccc2n1
active: 10000 nM 43.4%
inactive: 1 nM -0.74% | 8.33 nM -0.19% | 100 nM -0.14% | 833.33 nM 2.1%

CO/N=C(\C(=O)N[C@@H]1C(=O)N2C(C(=O)O)=C(CSC(=O)c3ccco3)CS[C@H]12)c1csc(N)n1
inactive: 1 nM -0.19% | 8.33 nM -0.66% | 100 nM -1.18% | 833.33 nM -0.09% | 10000 nM -0.18%

NCCc1ccc(O)c(O)c1 [dopamine]
inactive: 1 nM -0.56% | 8.33 nM 0.74% | 100 nM -0.35% | 833.33 nM 0.38% | 10000 nM 0.14%

CCCCCCCCCCCCCCCC[N+](C)(C)C [cetrimonium]
inactive: 1 nM 1.02% | 8.33 nM -0.39% | 100 nM 0.2% | 833.33 nM -3.96% | 10000 nM -18.4%

CO[C@H]1/C=C\C=C(/C)C(=O)NC2=CC(=O)C(NCCN(C)C)=C(C[C@@H](C)C[C@H](OC)[C@H](O)[C@@H](C)/C=C(\C)[C@@H]1OC(N)=O)C2=O [alvespimycin]
inactive: 1 nM 0.5% | 8.33 nM 1.37% | 100 nM 0.62% | 833.33 nM 1.28% | 10000 nM 12.4%

COC(=O)C1=C(C)NC(C)=C(C(=O)O[C@H]2CCN(Cc3ccccc3)C2)[C@H]1c1cccc([N+](=O)[O-])c1 [barnidipine]
inactive: 1 nM 2.33% | 8.33 nM 1.62% | 100 nM 1.31% | 833.33 nM 3.84% | 10000 nM -0.56%

O[C@@](Cc1nc(CC2(C(F)(F)F)CC2)c[nH]1)(c1ccc(-n2cccn2)cc1)C(F)(F)F
inactive: 1 nM 0.23% | 8.33 nM -0.02% | 100 nM 0.57% | 833.33 nM -0.43% | 10000 nM -2.55%

CCN(CCCc1ccccc1)CCCc1ccccc1 [alverine]
inactive: 1 nM -0.33% | 8.33 nM 1.03% | 100 nM -0.23% | 833.33 nM -0.58% | 10000 nM -0.57%

O=C(O)c1ccccc1Nc1cccc(C(F)(F)F)c1 [flufenamic-acid]
inactive: 1 nM -1.93% | 8.33 nM 0.57% | 100 nM -0.92% | 833.33 nM 0.82% | 10000 nM 0.1%

CCCCN1CCCC1CNC(=O)c1cc(C#N)c2ccccc2c1OC (stereo not given) [nafadotride]
inactive: 1 nM -1.44% | 8.33 nM -0.63% | 100 nM -0.23% | 833.33 nM 0.59% | 10000 nM 0.87%

CCC(COC(=O)c1cc(OC)c(OC)c(OC)c1)(c1ccccc1)N(C)C (stereo not given) [trimebutine]
inactive: 1 nM -4.71% | 8.33 nM -2.14% | 100 nM -2.65% | 833.33 nM -0.31% | 10000 nM 2.51%
